MITF primary: human MITF inhibition, primary screen; O75030; AlphaScreen MITF homodimerization, bead proximity signal; inhibition, % at 2.6 µM; 0.91% of 650,000 active; in the data active = inhibition above about 50%;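 note: 0% = vehicle wells with protein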
GPR151 ag: activators of human GPR151. Q8TDV0. PathHunter beta-arrestin GPR151 cells, luminescence. activation, % at 11.2 µM. 1% of 650,000 active. AID 1508602; in the data active = activation above about 4.9%;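 note: 0% = median of compound wells and 100% = cells with positive control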
FBW7 act: human FBW7 E3 ligase activation, primary screen; Q969H0; normalized activity (activation), % at 26.1 µM; AlphaScreen FBW7–phospho-cyclin E peptide binding, activator screen; 0.13% of 650,000 active; in the data active = normalized activity above about 1.9%;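 note: purified mutant Fbw7 with reduced substrate affinity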
Target sequence (Q969H0 whole entry, looked up): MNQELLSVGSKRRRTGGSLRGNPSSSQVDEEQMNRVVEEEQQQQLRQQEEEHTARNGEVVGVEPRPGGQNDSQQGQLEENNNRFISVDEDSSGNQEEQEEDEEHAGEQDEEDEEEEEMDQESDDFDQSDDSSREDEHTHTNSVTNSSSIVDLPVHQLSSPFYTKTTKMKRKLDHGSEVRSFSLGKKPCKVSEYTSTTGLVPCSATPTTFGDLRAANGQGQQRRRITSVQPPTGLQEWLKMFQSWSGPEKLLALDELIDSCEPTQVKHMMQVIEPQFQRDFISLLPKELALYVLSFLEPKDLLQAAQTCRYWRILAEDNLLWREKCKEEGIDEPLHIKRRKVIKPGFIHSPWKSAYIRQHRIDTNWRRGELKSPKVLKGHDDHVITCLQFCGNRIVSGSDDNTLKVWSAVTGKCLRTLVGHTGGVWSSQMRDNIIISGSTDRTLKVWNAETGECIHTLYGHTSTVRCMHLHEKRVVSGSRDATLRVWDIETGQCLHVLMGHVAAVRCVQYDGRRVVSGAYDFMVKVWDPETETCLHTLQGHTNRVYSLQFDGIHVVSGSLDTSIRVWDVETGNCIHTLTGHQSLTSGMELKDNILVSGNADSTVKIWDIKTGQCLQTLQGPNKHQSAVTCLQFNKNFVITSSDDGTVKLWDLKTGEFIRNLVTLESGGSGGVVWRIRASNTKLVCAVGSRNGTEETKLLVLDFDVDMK
TEAD-YAP inh: TEAD-YAP interaction inhibition; HEK-TIYL cells, TEAD-Gal4/YAP UAS-luciferase luminescence; inhibition, % at 9.12 µM; 1.4% of 640,000 active; in the data active = inhibition above about 32%;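 note: 0% = median of test compound wells and 100% = reference inhibitor wells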
Active calls of the source: *. This is a sample that favours compounds with a hit; in the whole collection about 3.5% have one here.

SMILES | MITF primary | GPR151 ag | FBW7 act | TEAD-YAP inh
CCN(CCn1cccn1)C(=O)CC1C(=O)NCCN1CCC(C)C (stereo not given) | -6 | -1 | 0 | 7
c1ccc(-n2cnc3c(NC4CC4)nc(-c4ccc(N5CCOCC5)nc4)nc32)cc1 | 11 | -1 | 1 | 45*
CCN(CC)c1ccc(NC(=O)C(CC(=O)O)NCc2ccccc2)cc1 (stereo not given) | -1 | 0 | 0 | 6
CCOC(=O)c1cnc2c(OC)cccc2c1Nc1ccc(OC)c(OC)c1 | 17 | 0 | 0 | 45*
Cc1ncc([N+](=O)[O-])n1Cc1ccc(F)cc1 | 9 | 0 | 0 | 1
Oc1ccc2cc(Br)ccc2c1Br | 24 | 0 | 2.1* | -6
CCC(Sc1ccccc1C(=O)O)C(=O)O (stereo not given) | 11 | 0 | 0 | 11
COc1ccc2c(c1)C(=NNC(N)=S)c1cc(OC)ccc1-2 | 44 | 0 | 0 | 50*
CC(=O)Nc1ccc(Nc2nc(Nc3ccc(N4CCOCC4)cc3)nc3c2ncn3C(C)C)cc1 | 4 | 3 | 0 | 22
COCCNC(=O)c1ccc2c(c1)CC(c1nc3ncc(-c4ccnc(N)n4)cc3[nH]1)CO2 (stereo not given) | 31 | -2 | 1 | -5
CCc1ccc(CN2CCN(C(=O)c3ccccc3)CC2)cc1 | 24 | 0 | 0 | -10
COCCNc1ccc2ncc(-c3cccs3)n2n1 | -17 | -1 | 0 | 37*
O=C(CSc1nc(-c2ccccc2)ns1)N1CCCCCC1 | 9 | -2 | 0 | 39*
CCOC(=O)c1c(/N=C/c2cccc(OC)c2O)sc2c1CCN(C)C2 | 21 | 0 | 2.6* | -6
N=c1c2c(-c3ccccc3)c(-c3ccccc3)n(Cc3ccco3)c2ncn1CCO | 15 | -2 | 0 | 68*
CCOC(=O)c1oc2ccccc2c1NC(=O)C1CCN(S(=O)(=O)c2ccc(C)cc2)CC1 | 16 | -2 | 1 | 35*
CC1CCc2c(sc3nnn(CC(=O)NCc4cccs4)c(=O)c23)C1 (stereo not given) | 8 | 1 | 0 | 43*
COC(=O)c1c(-c2ccccc2Cl)csc1NC(=O)/C=C/C(=O)O | 5 | 0 | 0 | 42*
C=CCNS(=O)(=O)c1cc2c3c(c1)CC(=O)N3CCC2 | 2 | -1 | 0 | 2
CC(=O)NC(=S)Nc1ccc(Br)c(C)n1 | 9 | -3 | 0 | -40
COc1ccc(CCn2c(=S)[nH]c3nccnc3c2=O)cc1OC | -1 | 0 | 0 | 40*
O=C(N/N=C/c1c[nH]c2ccccc12)c1cc(-c2ccccc2)n[nH]1 | -10 | 1 | 0 | 0
COC(=O)Cn1cnc2c1c(=O)[nH]c(=O)n2C | 7 | -1 | 0 | 3
Fc1cccc(F)c1CN1CCOCC1 | 7 | 0 | 0 | -1
CCOc1ccc(/C=c2\sc3nc(=O)c(C)nn3c2=O)cc1OC | 8 | 0 | 0 | 16
SMILES | MITF primary | GPR151 ag | FBW7 act | TEAD-YAP inh
CCN(CC)CCCNCC(=O)Nc1nc(C)cs1 | 15 | -5 | 0 | 95*
C/C(=C\c1ccco1)CN1CCc2nnc(CNC(=O)CCc3cccnc3)n2CC1 | 18 | -2 | 0 | -1
COCCCNC(=O)Cc1ccc(F)cc1 | 0 | 0 | 0 | 10
N#CC1=C(N)Oc2c(sc3ccccc23)C1c1ccccc1OC(=O)c1ccccc1Cl (stereo not given) | 5 | 1 | 0 | -3
O=C(NCc1cccnc1)c1cnc(N2CCN(c3ccccn3)CC2)c2ccccc12 | -8 | 0 | 0 | 39*
Cc1ccc(-c2cc(C(F)(F)F)n3ncc(C(=O)Nc4cc(C)on4)c3n2)cc1 | -6 | 0 | 0 | 3
Cc1ccc(C(Nc2cc(Cl)ncn2)C(F)(F)F)cc1 (stereo not given) | 3 | 1 | 1 | 34*
O=C(Nc1ccc2nc3n(c(=O)c2c1)CCCCC3)c1c(F)ccc([N+](=O)[O-])c1F | 9 | 0 | 0 | 36*
CC(C)c1ccc(C(NC(=O)C2CCCCC2)c2ccc3cccnc3c2O)cc1 (stereo not given) | 5 | 2 | 1 | 19
Cc1cc(Br)ccc1OCC(=O)Nc1cccc([N+](=O)[O-])c1 | 9 | -3 | 1 | -75
Cc1ccccc1C=Nc1ccccc1C(N)=O | -14 | 0 | 0 | 49*
O=c1[nH]nc(N/N=C/c2ccc(O)cc2)c(=O)[nH]1 | -4 | 1 | 0 | -5
O=C(N/N=C1/CCc2ccccc21)c1ccccc1 | 9 | -1 | 0 | -40
Cc1cnc(Nc2ccc3ncccc3c2)nc1NCc1cccc(C(F)(F)F)c1 | 7 | 5 | 0 | 53*
OCc1nc2ccc(-c3ccc4nc(CO)[nH]c4c3)cc2[nH]1 | 15 | -6 | 0 | 58*
CCOc1ccccc1-n1c(O)c(/C=C2\C=CC=N2)c(=O)[nH]c1=O | 13 | 0 | 0 | 24
COCCNC(=O)c1cc2c(=O)n3cccc(C)c3nc2n1C | 9 | 1 | 0 | 7
N#Cc1cc2cc3c(cc2nc1SCC(=O)NCc1cccs1)OCCO3 | 7 | -1 | 1 | 46*
COc1cc(-c2cnc3c(NCc4ccncc4)nccn23)cc(OC)c1OC | -1 | 0 | 0 | -8
COCCNc1nccn2c(-c3ccccc3CO)cnc12 | 16 | 0 | 0 | 0
COc1ccc(/C(C)=N/Nc2ccc(S(=O)(=O)N3CCCC3)cc2[N+](=O)[O-])cc1 | -8 | -1 | 0 | 9
COc1ccc(NS(=O)(=O)c2c(C)nn(C)c2C)cc1 | -4 | -1 | 0 | -8
O=C(CNC1CC1)Nc1ccc(CN2CCCCC2)cc1 | 18 | 0 | 0 | -3
CCCCC1=NN2C(=N)/C(=C/c3ccc(OCCOc4cc(C)cc(C)c4)c(OCC)c3)C(=O)N=C2S1 | 2 | 0 | 0 | 17
c1ccc(CNc2nc(Nc3cnccn3)nc3nc[nH]c23)cc1 | 5 | 3 | 11* | 17
SMILES | MITF primary | GPR151 ag | FBW7 act | TEAD-YAP inh
C[C@H]1[C@@H](OC(=O)CCC(=O)O)O[C@@H]2OC3(C)CC[C@H]4[C@H](C)CC[C@@H]1[C@@]24OO3 | -1 | 0 | 0 | 82*
Fc1cnc(Nc2ccc(Cn3cccn3)cc2)nc1-c1cc(N2CCOCC2)cc(C(F)(F)F)c1 | 7 | 2 | 0 | 0
COc1ccccc1N1CCN(C(=O)CSc2nc3ccccc3c(=O)n2CCC(=O)NC2CCCCC2)CC1 | -9 | 2 | 0 | 46*
COc1nc(N/N=C/c2ccc(OC(C)=O)c(OC)c2)nc(N2CCOCC2)n1 | 4 | 2 | 0 | -14
CCC(=O)N1c2ccccc2C(=C2SC(C(=O)OC)=C(C(=O)OC)S2)C(=S)C1(C)C | 24 | -1 | 0 | 3
CC(C)C12CN3CC(C(C)C)(CN(C1)C3c1ccccc1Cl)C2=O (stereo not given) | 4 | 0 | 0 | -6
O=c1[nH]c(N/N=C/c2ccc(O)cc2O)nnc1Cc1ccccc1 | 104* | -1 | 0 | 8
O=C(COc1ccc(F)cc1F)Nc1ccc(F)cc1 | 9 | -2 | 0 | -43
Oc1ccc(/C=N/NC(=S)NCCN2CCOCC2)c(O)c1 | 94* | 2 | -1 | -6
